The nature of test [1]: NCI Yeast Anticancer Drug Screen. Data for the rad50 strain (AID 155).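 Also: 0% = growth of vehicle-only cultures of the same strain.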 The settings on record: S. cerevisiae rad50 strain growth inhibition, stronger effect = higher value. The essentials:
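A DNA repair-deficient yeast mutant serves as the test organism; compound-induced growth inhibition is calculated against vehicle-treated cells.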

Test [2] in a line: NCI Yeast Anticancer Drug Screen. Data for the mec2-1 strain (AID 157). The settings on record: S. cerevisiae mec2-1 strain, stronger effect = higher value. The essentials: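 Test agents were screened against the mec2-1 yeast strain, with defined DNA repair or cell cycle alteration. Growth was scored as inhibition against vehicle-only controls.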
Test [3] is described as follows: NCI Yeast Anticancer Drug Screen. Data for the sgs1 mgt1 strain (AID 161).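 Also: 0% = growth of cultures given vehicle only.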 The settings on record: S. cerevisiae sgs1 mgt1 strain, stronger effect = higher value. The essentials:
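Test agents were incubated with a DNA-repair-mutant yeast strain. Growth was then read and compared against vehicle-treated controls.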

Test [4] is described as follows: NCI Yeast Anticancer Drug Screen. Data for the cln2 rad14 strain (AID 165).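 Also: 0% = growth equal to vehicle treated cultures.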 The note with it: S. cerevisiae cln2 rad14 strain, stronger effect = higher value. An outline of the steps:
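Growth of compound-exposed yeast (cln2 rad14 genotype) measured and expressed as inhibition relative to vehicle.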

Test [5] in a line: NCI Yeast Anticancer Drug Screen. Data for the bub3 strain (AID 167). The settings on record: S. cerevisiae bub3 mutant strain, stronger effect = higher value. An outline of the steps: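 Inhibition values come from growth of compound-treated mutant yeast normalised to vehicle-treated controls.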
Test [6] can be described thus: NCI Yeast Anticancer Drug Screen. Data for the mlh1 rad18 strain (AID 175). The note with it: S. cerevisiae mlh1 rad18 strain growth inhibition, stronger effect = higher value. The essentials: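 In this whole-cell yeast screen, a strain with altered DNA damage repair is challenged with compound, and its growth is measured against matched vehicle-treated controls.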
[7] abbreviates: at 5.0 µM (retest, dose inferred, filed as 0.5).
Where [8] appears, read: at 50.0 µM (retest, dose inferred, filed as 5.0).

The panel holds about 79,000 compounds, 15% with a hit somewhere; the sample as a whole holds those more often. A number with no mark means an inactive call. Activity calls are given as the source filed them. Rule as the data show it: active = growth inhibition above about 70%; inactive = the rest.

This note sets out measurements from PubChem BioAssay (NCI).

Regarding `NNc1ccc(Br)cc1`, the growth inhibition in test [1] (setting [7]) is 83% (active); in test [1] (setting [8]), 98% (active); in test [1] (at 50.0 µM) it was 90.3% (active); in test [2] (setting [7]), 83% (active); in test [2] (setting [8]), 98% (active); in test [2] (at 50.0 µM) it was 92.2% (active). Moreover, the growth inhibition in test [3] (setting [7]) is 96% (active); in test [3] (setting [8]), 99% (active); in test [3] (at 50.0 µM), 92.7% (active); in test [4] (setting [7]), 47%; in test [4] (setting [8]), 98% (active); in test [4] (at 50.0 µM), 90.5% (active). Further, the growth inhibition was 98% (active) in test [5] (setting [7]); 96% (active) in test [5] (setting [8]); 91% (active) in test [5] (at 50.0 µM); 33% in test [6] (setting [7]); 100% (active) in test [6] (setting [8]); 89.7% (active) in test [6] (at 50.0 µM).

Consider `CCOC(=O)CN1CCCC(C(=O)CC2(O)C3(Cl)C4(Cl)C5(Cl)C(Cl)(Cl)C6(Cl)C4(Cl)C2(Cl)C6(Cl)C53Cl)C1` (configuration not stated), for which the growth inhibition in test [1] (setting [7]) was 62%; in test [1] (setting [8]) it was 98% (active); in test [1] (at 50.0 µM), 52.5%; in test [2] (setting [7]), 54%; in test [2] (setting [8]), 99% (active); in test [2] (at 50.0 µM) it was 49.9%. Besides, the growth inhibition in test [3] (setting [7]) is 61%; in test [3] (setting [8]) it was 99% (active); in test [3] (at 50.0 µM) it was 55%; in test [4] (setting [7]), 36%; in test [4] (setting [8]), 99% (active); in test [4] (at 50.0 µM) it was 71.2% (active). The growth inhibition in test [5] (setting [7]) is 59%; in test [5] (setting [8]), 99% (active); in test [5] (at 50.0 µM) it was 48.5%; in test [6] (setting [7]), 87% (active); in test [6] (setting [8]), 99% (active); in test [6] (at 50.0 µM), 50.3%.

Turning to `O=C1c2ccccc2C(=O)N1CCn1ccc(NC(c2ccccc2)(c2ccccc2)c2ccccc2)nc1=O`, the growth inhibition in test [1] (setting [7]) was 48%; in test [1] (setting [8]) it was 48%; in test [1] (at 50.0 µM), 66.3%; in test [2] (setting [7]) it was 28%; in test [2] (setting [8]) it was 28%; in test [2] (at 50.0 µM), 74.9% (active). Moreover, the growth inhibition in test [3] (setting [7]) was 50%; in test [3] (setting [8]) it was 50%; in test [3] (at 50.0 µM) it was 67.2%; in test [4] (setting [7]), 5%; in test [4] (setting [8]) it was 5%; in test [4] (at 50.0 µM), 80.6% (active). Moreover, the growth inhibition was 27% in test [5] (setting [7]); 27% in test [5] (setting [8]); 79.2% (active) in test [5] (at 50.0 µM); 44% in test [6] (setting [7]); 44% in test [6] (setting [8]); 65.3% in test [6] (at 50.0 µM).

As for `Nc1ccc2nnnn2c1`, the growth inhibition in test [1] (setting [7]) is 0%; in test [1] (setting [8]), 72% (active); in test [1] (at 50.0 µM), 24.5%; in test [2] (setting [7]), -2%; in test [2] (setting [8]), 19%; in test [2] (at 50.0 µM), 38%. For the same molecule, the growth inhibition in test [3] (setting [7]) is 9%; in test [3] (setting [8]), 76% (active); in test [3] (at 50.0 µM) it was 46.8%; in test [4] (setting [7]), 3%; in test [4] (setting [8]) it was 27%; in test [4] (at 50.0 µM), 31.2%. The growth inhibition is 10% in test [5] (setting [7]); 78% (active) in test [5] (setting [8]); 5.8% in test [5] (at 50.0 µM); 14% in test [6] (setting [7]); 91% (active) in test [6] (setting [8]); 70.5% (active) in test [6] (at 50.0 µM).

Take `O=C(CNc1cccc(Cl)c1)Nn1c(-c2ccccc2)nc2ccccc2c1=O`: the growth inhibition in test [1] (setting [7]) was 7%; in test [1] (setting [8]) it was 88% (active); in test [1] (at 50.0 µM), 92% (active); in test [2] (setting [7]) it was -1%; in test [2] (setting [8]), 69%; in test [2] (at 50.0 µM) it was 87.7% (active). The growth inhibition in test [3] (setting [7]) was 4%; in test [3] (setting [8]), 59%; in test [3] (at 50.0 µM), 95.2% (active); in test [4] (setting [7]), 16%; in test [4] (setting [8]), 74% (active); in test [4] (at 50.0 µM), 90.6% (active). The growth inhibition in test [5] (setting [7]) is 22%; in test [5] (setting [8]), 87% (active); in test [5] (at 50.0 µM), 96% (active); in test [6] (setting [7]), 4%; in test [6] (setting [8]) it was 86% (active); in test [6] (at 50.0 µM), 96.7% (active).

Turning to `COC1OC(COC(=O)c2ccccc2)CC1F` (configuration not stated), the growth inhibition in test [1] (setting [7]) was 16%; in test [1] (setting [8]) it was -26%; in test [1] (at 50.0 µM), 93.5% (active); in test [2] (setting [7]), -8%; in test [2] (setting [8]), -22%; in test [2] (at 50.0 µM), 94.8% (active). The growth inhibition was -12% in test [3] (setting [7]); -13% in test [3] (setting [8]); 94% (active) in test [3] (at 50.0 µM); -24% in test [4] (setting [7]); -2% in test [4] (setting [8]); 91.8% (active) in test [4] (at 50.0 µM). Also, the growth inhibition in test [5] (setting [7]) is 19%; in test [5] (setting [8]), 26%; in test [5] (at 50.0 µM), 93.3% (active); in test [6] (setting [7]), 18%; in test [6] (setting [8]), -54%; in test [6] (at 50.0 µM), 92.2% (active).

With `Cc1ccc2sc(=S)sc2c1`, the growth inhibition in test [1] (setting [7]) was -2%; in test [1] (setting [8]), 32%; in test [1] (at 50.0 µM) it was 59.5%; in test [2] (setting [7]), -3%; in test [2] (setting [8]), 53%; in test [2] (at 50.0 µM), 25.4%. Further, the growth inhibition in test [3] (setting [7]) is -2%; in test [3] (setting [8]) it was 40%; in test [3] (at 50.0 µM), 40.4%; in test [4] (setting [7]), 0%; in test [4] (setting [8]) it was 77% (active); in test [4] (at 50.0 µM) it was 74.2% (active). Further, the growth inhibition is 7% in test [5] (setting [7]); 65% in test [5] (setting [8]); 95.3% (active) in test [5] (at 50.0 µM); -19% in test [6] (setting [7]); 69% in test [6] (setting [8]); 72.3% (active) in test [6] (at 50.0 µM).

As for `COc1ccccc1C(=O)c1c(C(=O)O)ccc2ccccc12`, the growth inhibition in test [1] (setting [7]) was -2%; in test [1] (setting [8]), -17%; in test [1] (at 50.0 µM) it was 3.8%; in test [2] (setting [7]), -6%; in test [2] (setting [8]), -28%; in test [2] (at 50.0 µM) it was 6.9%. Besides, the growth inhibition in test [3] (setting [7]) is -3%; in test [3] (setting [8]), -25%; in test [3] (at 50.0 µM), 7.75%; in test [4] (setting [7]), -17%; in test [4] (setting [8]), -3%; in test [4] (at 50.0 µM), 27.6%. For the same molecule, the growth inhibition in test [5] (setting [7]) is -10%; in test [5] (setting [8]), -5%; in test [5] (at 50.0 µM), 13.7%; in test [6] (setting [7]), -4%; in test [6] (setting [8]), -1%; in test [6] (at 50.0 µM), 48.6%.

For `O=C(O)CSc1nnc2c3ccccc3c3ccccc3c2n1`, the growth inhibition is -14% in test [1] (setting [7]); 70% (active) in test [1] (setting [8]); 48% in test [1] (at 50.0 µM); 6% in test [2] (setting [7]); 46% in test [2] (setting [8]); 30.1% in test [2] (at 50.0 µM). Further, the growth inhibition in test [3] (setting [7]) was -2%; in test [3] (setting [8]) it was 55%; in test [3] (at 50.0 µM) it was 7.8%; in test [4] (setting [7]) it was -33%; in test [4] (setting [8]), 65%; in test [4] (at 50.0 µM), 47.7%. In addition, the growth inhibition is 17% in test [5] (setting [7]); 53% in test [5] (setting [8]); 54.9% in test [5] (at 50.0 µM); 9% in test [6] (setting [7]); 71% (active) in test [6] (setting [8]); 47.1% in test [6] (at 50.0 µM).
